Inconclusive results are not listed. Calls of active or inactive are those of the source. Calls come from the whole dose curve; as a rule, active = well fitted cell-killing curve with a large enough effect; inconclusive = small, poorly fitted or top-dose-only effect, or effect the other way; inactive = no such curve, though single readings can be large or run the other way.
assay: Quantitative High-Throughput drug screen in 47 multiple myeloma cell lines against the NCATS MIPE library collection: SKMM1_PLB cell viability assay (AID 1919863); details: SKMM1 myeloma viability, CellTiter-Glo ATP, 48 h; viability: hits give low values
How it was run: (§1)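 Readout: median RLU from CellTiter-Glo after 5 min at room temperature. Preceding step was 48 h drug treatment of 500 cells/well at 37 °C, 5% CO2, with DMSO-only and media-only control wells.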
Note: nearly all actives have a fitted effect of over 35% in size.
Potency is the fitted concentration of half-maximal effect.

Structure (SMILES)	viability	Potency
CC(=O)OCC1=C(C(=O)O)N2C(=O)[C@@H](N)[C@@H]2SC1	121% (inactive)	–
CC(=O)O[C@@]12CO[C@H]1C[C@H](O)[C@@]1(C)C(=O)[C@H](O)C3=C(C)[C@@H](O)C[C@@](O)([C@@H](OC(=O)c4ccccc4)[C@@H]21)C3(C)C	–	4.18 µM (active)
O=C(NCC1CCOCC1)c1cnc(Nc2ccc(Cl)cc2Cl)nc1C(F)(F)F	104% (inactive)	–
C[C@]12Cc3cn[nH]c3C[C@@H]1CC[C@@H]1[C@H]2CC[C@@]2(C)[C@H]1CC[C@]2(C)O	–	3.32 µM (active)
Cc1ccccc1-n1c(Cn2ncc3c(N)ncnc32)nc2cccc(C)c2c1=O	–	5.26 µM (active)
O=S(=O)(CC1CS1)c1ccc(Oc2ccccc2)cc1 (stereo unspecified)	–	20.9 µM (active)
c1cc2c(cc1[C@H]1OC[C@H]3[C@H]1CO[C@H]3c1ccc3c(c1)OCO3)OCO2	134% (inactive)	–
COc1ccc(C(=O)c2c(C)n(CCN3CCOCC3)c3cc(I)ccc23)cc1	–	16.6 µM (active)
Cc1c(C(=O)Nc2cccc(C(F)(F)F)c2)cc(-c2ccccc2)n1CCCN1CCOCC1	–	26.4 µM (active)
CC[C@H]1C=CC=CC[C@@H](C)[C@H](O)[C@@](C)(O)C(=O)[C@@H](C)[C@H](O)[C@@H](C)C(=O)[C@@H](C)[C@H](O)[C@@H](C)C=CC(=O)O[C@@H]2[C@@H](C)[C@H](CC1)O[C@]1(CC[C@H](C)[C@H](C[C@@H](C)O)O1)[C@H]2C	–	20.9 µM (active)
COC[C@H]1OC(=O)c2coc3c2[C@@]1(C)C1=C(C3=O)[C@@H]2CC[C@H](O)[C@@]2(C)C[C@@H]1OC(C)=O	–	7.43 µM (active)

assay: Quantitative High-Throughput drug screen in 47 multiple myeloma cell lines against the NCATS MIPE library collection: U266_ATCC cell viability assay (AID 1919864); details: U266 myeloma viability, CellTiter-Glo ATP luminescence, 48 h; series mostly up to 45.8 µM; viability (% of DMSO control): at the top concentration;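 for viability (% of DMSO control): 0% = media-only wells without cells and 100% = DMSO-only wells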
How it was run: as §1

Structure (SMILES)	viability (% of DMSO control)	Potency
CC(=O)OCC1=C(C(=O)O)N2C(=O)[C@@H](N)[C@@H]2SC1	125% (inactive)	–
Cc1c(C(=O)c2cccc3ccccc23)c2cccc3c2n1[C@H](CN1CCOCC1)CO3	–	18.7 µM (active)
COC1=C[C@@H]2[C@@H]3Cc4ccc(OC)c(O)c4[C@]2(CCN3C)CC1=O	–	2.35 µM (active)
CC(C)[C@H]1C(=O)N[C@H](CO)Cc2c[nH]c3cccc(c23)N1C	95.4% (inactive)	–
CC(=O)O[C@@]12CO[C@H]1C[C@H](O)[C@@]1(C)C(=O)[C@H](O)C3=C(C)[C@@H](O)C[C@@](O)([C@@H](OC(=O)c4ccccc4)[C@@H]21)C3(C)C	123% (inactive)	–
C=C[C@@H]1CN2CCC1C[C@@H]2[C@@H](O)c1ccnc2ccccc12 (stereo partly specified)	–	13.2 µM (active)
C[C@]12CC[C@H]3[C@@H](CCC4=CC(=O)CC[C@@]43C)[C@H]1CC[C@H]2OC(=O)CCC1CCCC1	101% (inactive)	–
O=C(NCC1CCOCC1)c1cnc(Nc2ccc(Cl)cc2Cl)nc1C(F)(F)F	–	8.33 µM (active)
CCNC(=O)C[C@@H]1N=C(c2ccc(Cl)cc2)c2cc(OC)ccc2-n2c(C)nnc21	–	0.372 µM (active)
CN[C@@H]1Cc2cccc3[nH]c(=O)n(c23)C1	120% (inactive)	–
CC(C)N[C@@H]1CCn2c(=O)[nH]c3cccc(c32)[C@@H]1O	–	1.66 µM (active)
C[C@]12Cc3cn[nH]c3C[C@@H]1CC[C@@H]1[C@H]2CC[C@@]2(C)[C@H]1CC[C@]2(C)O	132% (inactive)	–
CCNC(=O)CC1N=C(c2ccc(Cl)cc2)c2cc(OC)ccc2-n2c(C)nnc21 (stereo unspecified)	–	18.7 µM (active)
Cc1ccccc1-n1c(Cn2ncc3c(N)ncnc32)nc2cccc(C)c2c1=O	136% (inactive)	–
C[C@]12COC(=O)C[C@@H]1CC[C@@H]1[C@H]2CC[C@@]2(C)[C@H]1CC[C@]2(C)O	133% (inactive)	–
O=S(=O)(CC1CS1)c1ccc(Oc2ccccc2)cc1 (stereo unspecified)	–	14.8 µM (active)
C=CCON=C(C[C@H]1O[C@@H]2O[C@]3(C)CC[C@@H]4[C@H](C)CC[C@@H]([C@H]1C)[C@@]24OO3)[C@H]1O[C@@H]2O[C@]3(C)CC[C@H]4[C@H](C)CC[C@@H]([C@@H]1C)[C@@]24OO3	–	0.332 µM (active)
CC(C)(O)C(=O)Nc1ccc([N+](=O)[O-])c(C(F)(F)F)c1	–	18.7 µM (active)
C[C@]12CC[C@@H]3[C@@H](CCC4=CC(=O)CC[C@@H]43)[C@@H]1CC[C@@H]2OC(=O)CCc1ccccc1	118% (inactive)	–
Clc1ccccc1C(c1ccccc1)(c1ccccc1)n1cccn1	–	10.5 µM (active)
Cc1c(C(=O)Nc2cccc(C(F)(F)F)c2)cc(-c2ccccc2)n1CCCN1CCOCC1	–	16.6 µM (active)
N#C[C@H](O[C@@H]1O[C@H](CO[C@@H]2O[C@H](CO)[C@H](O)[C@H](O)[C@H]2O)[C@H](O)[C@H](O)[C@H]1O)c1ccccc1	–	23.5 µM (active)
CCOP(=O)(OCC)C(C)NC(=O)N(CCCl)N=O (stereo unspecified)	119% (inactive)	–
CC[C@H]1C=CC=CC[C@@H](C)[C@H](O)[C@@](C)(O)C(=O)[C@@H](C)[C@H](O)[C@@H](C)C(=O)[C@@H](C)[C@H](O)[C@@H](C)C=CC(=O)O[C@@H]2[C@@H](C)[C@H](CC1)O[C@]1(CC[C@H](C)[C@H](C[C@@H](C)O)O1)[C@H]2C	–	20.9 µM (active)
COC[C@H]1OC(=O)c2coc3c2[C@@]1(C)C1=C(C3=O)[C@@H]2CC[C@H](O)[C@@]2(C)C[C@@H]1OC(C)=O	–	16.6 µM (active)
